From PubChem BioAssay
Results filed as inconclusive are left out. The source made the active and inactive calls.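 Rule for the calls, unless noted: active = normalized viability below 100% at a tested concentration; inactive = the rest.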

How the values were obtained:
[1] = viability loss in pontine glioma line – cell-based, SU-DIPG-XVII, MIPE5.0, CellTiter-Glo, qHTS, dose response (AID 1347060; cut-off not given, nearly all actives have AC50 up to about 26 µM;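 for AC50: cells exposed to compound for 48 hours before viability readout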); settings: CellTiter-Glo ATP luminescence
[2] = viability loss in pontine glioma line – cell-based, SU-DIPG-XXV, MIPE5.0, CellTiter-Glo, qHTS, dose response (AID 1347065; cut-off not given, nearly all actives have AC50 up to about 26 µM;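 note: cells exposed to compound for 48 hours before ATP readout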); settings: CellTiter-Glo ATP luminescence
[3] = JHH-DIPG-1 glioma cell viability, MIPE5.0 library, CellTiter-Glo luminescence, qHTS (AID 1347067; cut-off not given, nearly all actives have AC50 up to about 26 µM;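 note: cells exposed to compound for 48 hours before readout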); settings: JHH-DIPG-1 glioma viability, CellTiter-Glo ATP luminescence
[4] = drug combination growth inhibition, ovarian cancer – cell-based, oncology-focused library, rucaparib conditional, profiling panel (AID 1508598); settings: patient-derived ovarian cancer cells, CellTiter-Glo viability, 144 h, stronger effect = lower value
[5] = growth inhibition of DIPG cells – cell-based, MIPE5.0 library, qHTS (AID 1347068; cut-off not given, nearly all actives have IC50 up to about 30 µM;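 for IC50: cells exposed to compound for 48 hours before viability readout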); settings: SU-DIPG-XXV viability
[6] = viability loss with induced miR-34 in A549 – imaging, A549 dox-inducible miR-34, nuclei and caspase counts, primary screen (AID 1347080;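 active = compounds whose cell count with miR-34 switched on is under 0.7 times the count with it off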); settings: A549 miR-34 inducible, Hoechst nuclei count, 48 h
[7] = MELAS cybrid and Rieske KO viability enhancers – cell-based, MELAS cybrids, Rieske KO mouse fibroblasts, CellTiter-Glo, primary screen (AID 1508586;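 active = mean z-score across replicates of 1.96 or higher in either the MELAS or the Rieske mutant cell line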;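 note: z relative to plate mean and SD of compound and empty wells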); settings: low glucose
[8] = P. berghei load reduction in hepatocytes – cell-based, HepG2, luciferase luminescence, HepG2 viability, primary screen (AID 624349; in the data active = parasite load remaining mostly below about 12%, no sharp cut-off; inactive = mostly above about 10%;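 note: 100% = mean of DMSO negative control wells on the same plate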); settings: P. berghei liver stage in HepG2, luciferase luminescence, concentration not given here; parasite load remaining: stronger effect = lower value; viability: measured here: HepG2 viability without parasites
[9] = at 0.000305 µM, OCI-C5x cells, with rucaparib 10 µM, 100% = cells with rucaparib alone
[10] = at 0.000305 µM, OCI-C5x cells, without rucaparib
[11] = at 0.000305 µM, OCI-P5x cells, with rucaparib 20 µM, 100% = cells with rucaparib alone
[12] = at 0.000305 µM, OCI-P5x cells, without rucaparib
[13] = at 0.00122 µM, OCI-C5x cells, with rucaparib 10 µM, 100% = cells with rucaparib alone
[14] = at 0.00122 µM, OCI-C5x cells, without rucaparib
[15] = at 0.00122 µM, OCI-P5x cells, with rucaparib 20 µM, 100% = cells with rucaparib alone
[16] = at 0.00122 µM, OCI-P5x cells, without rucaparib
[17] = at 0.00488 µM, OCI-C5x cells, with rucaparib 10 µM, 100% = cells with rucaparib alone
[18] = at 0.00488 µM, OCI-C5x cells, without rucaparib
[19] = at 0.00488 µM, OCI-P5x cells, with rucaparib 20 µM, 100% = cells with rucaparib alone
[20] = at 0.00488 µM, OCI-P5x cells, without rucaparib
[21] = at 0.0195 µM, OCI-C5x cells, with rucaparib 10 µM, 100% = cells with rucaparib alone
[22] = at 0.0195 µM, OCI-C5x cells, without rucaparib
[23] = at 0.0195 µM, OCI-P5x cells, with rucaparib 20 µM, 100% = cells with rucaparib alone
[24] = at 0.0195 µM, OCI-P5x cells, without rucaparib
[25] = at 0.0781 µM, OCI-C5x cells, with rucaparib 10 µM, 100% = cells with rucaparib alone
[26] = at 0.0781 µM, OCI-C5x cells, without rucaparib
[27] = at 0.0781 µM, OCI-P5x cells, with rucaparib 20 µM, 100% = cells with rucaparib alone
[28] = at 0.0781 µM, OCI-P5x cells, without rucaparib
[29] = stronger effect = lower value, cell number ratio, induced over uninduced
[30] = measured here: relative caspase fold change +Dox/-Dox
[31] = measured here: total cells with miR-34 induction, stronger effect = lower value
[32] = measured here: total cells without miR-34 induction
[33] = MELAS cybrid survival, CellTiter-Glo 48 h, stronger effect = higher value
[34] = Rieske KO mouse fibroblast survival, CellTiter-Glo 72 h

CC(C)Oc1ccc(C(=O)N[C@H](CNC(=O)CN(C)C)Cc2ccc(-c3cn4cccc([C@H](C)O)c4n3)cc2)cc1Cl
inactive: outcome [3] | viability [4, 9] 116% | viability [4, 10] 118% | viability [4, 11] 118% | viability [4, 12] 103% | viability [4, 13] 112% | viability [4, 14] 123% | viability [4, 15] 107% | viability [4, 16] 107% | viability [4, 17] 117% | viability [4, 18] 115% | viability [4, 19] 107% | viability [4, 20] 101%
active: AC50 [1] 0.0525 µM | AC50 [2] 0.0295 µM | viability [4, 21] 69.6% | viability [4, 22] 73.7% | viability [4, 23] 76.4% | viability [4, 24] 38.4% | viability [4, 25] 57.4% | viability [4, 26] 72.4% | viability [4, 27] 66.4% | viability [4, 28] 30.8% | viability ([4]; at 0.313 µM, OCI-C5x cells, with rucaparib 10 µM, 100% = cells with rucaparib alone) 57.8% | viability ([4]; at 0.313 µM, OCI-C5x cells, without rucaparib) 65% | viability ([4]; at 0.313 µM, OCI-P5x cells, with rucaparib 20 µM, 100% = cells with rucaparib alone) 62.3% | viability ([4]; at 0.313 µM, OCI-P5x cells, without rucaparib) 28.3% | viability ([4]; at 1.25 µM, OCI-C5x cells, with rucaparib 10 µM, 100% = cells with rucaparib alone) 61.8% | viability ([4]; at 1.25 µM, OCI-C5x cells, without rucaparib) 72.8% | viability ([4]; at 1.25 µM, OCI-P5x cells, with rucaparib 20 µM, 100% = cells with rucaparib alone) 62.6% | viability ([4]; at 1.25 µM, OCI-P5x cells, without rucaparib) 26.8% | viability ([4]; at 5 µM, OCI-C5x cells, with rucaparib 10 µM, 100% = cells with rucaparib alone) 79.5% | viability ([4]; at 5 µM, OCI-C5x cells, without rucaparib) 89.6% | viability ([4]; at 5 µM, OCI-P5x cells, with rucaparib 20 µM, 100% = cells with rucaparib alone) 63.4% | viability ([4]; at 5 µM, OCI-P5x cells, without rucaparib) 25.3%

C=CC(=O)Nc1cccc(Nc2nc(Nc3ccc(Oc4ccnc(C(=O)NC)c4)cc3)ncc2F)c1
4090: cell count [6, 31]
active: AC50 [1] 10.5 µM | AC50 [2] 7.42 µM | AC50 [3] 14.8 µM | IC50 [5] 13.2 µM
4430: cell count [6, 32]
1.7: z-score [7, 34]
inactive: fold change [6, 29] 0.924 | z-score [7, 33] 1.34
0.336: fold change [6, 30]

COc1cc2ncnc(Nc3ccc(O)c(Br)c3)c2cc1OC
5290: cell count [6, 32]
98.7%: viability [8]
inactive: parasite load remaining [8] 33.2% | z-score [7, 33] -0.521
-0.0359: z-score [7, 34]
active: AC50 [1] 16.6 µM | AC50 [2] 14.8 µM | AC50 [3] 13.2 µM | fold change [6, 29] 0.645
3410: cell count [6, 31]
0.931: fold change [6, 30]

Cc1cnc(-c2ccccc2C(C)C)nc1NCc1ccc(-n2ccnn2)cc1
8340: cell count [6, 32]
inactive: outcome [1] | outcome [2] | outcome [3] | outcome [5] | fold change [6, 29] 0.905 | z-score [7, 33] -0.372 | viability [4, 9] 118% | viability [4, 10] 116% | viability [4, 11] 101% | viability [4, 12] 100% | viability [4, 13] 132% | viability [4, 14] 118% | viability [4, 16] 102% | viability [4, 17] 132% | viability [4, 18] 120% | viability [4, 20] 102% | viability [4, 21] 123% | viability [4, 22] 110% | viability [4, 23] 103% | viability [4, 25] 123% | viability [4, 26] 118% | viability [4, 27] 100%
0.465: fold change [6, 30]
0.422: z-score [7, 34]
7550: cell count [6, 31]
active: viability [4, 15] 95.9% | viability [4, 19] 98.5% | viability [4, 24] 97.4% | viability [4, 28] 97.6%
